# Test results published in PubChem BioAssay (NCATS).
# Results filed as inconclusive are left out. The source made the active and inactive calls. Unless noted, calls come from the whole dose curve; as a rule, active = well fitted curve in the direction sought with a large enough effect; inconclusive = small, poorly fitted or top-dose-only effect, or another doubt; inactive = no such curve, though single readings can be large; an effect the other way counts as inactive or inconclusive.
# Tests used:
# [1] = Cell Viability - HUV-EC-C (AID 542); note: nearly all actives have a fitted effect of over 35% in size
# In short: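 HUV-EC-C normal human vascular endothelial cells, 1000 cells/well, pre-incubated 5 hr at 37 °C, then exposed to compounds for 40 hr at 37 °C in complete medium. Viability measured as intracellular ATP by CellTiter-Glo luminescence; AC50 from Hill fits.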
# [2] = Cell Viability - LYMP1-002 - Assay at 16 hr (AID 948)
# In short: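 Acute cytotoxicity is scored as a concentration-dependent fall in intracellular ATP in a human lymphoblastoid line (LYMP1-002) after 16 hr compound exposure at 37 C, measured by luciferase luminescence.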
# [3] = MultiTox-Fluor Cytotoxicity Assay - LYMP1-002 - Live Cells (AID 955)
# In short: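 Human lymphoblastoid LYMP1-002 cells, 2500/well in complete medium, rested 5 hr at 37 C, then exposed to compounds for 16 hr at 37 C. Live-cell protease cleavage of GF-AFC read by fluorescence (Ex/Em 405/510) after 60 min at room temperature; AC50 from Hill fits.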
# [4] = MultiTox-Fluor Cytotoxicity Assay - LYMP1-003 - Dead Cells (AID 961); note: nearly all actives have a fitted effect of over 70% in size
# In short: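 Human lymphoblastoid LYMP1-003 cells (2500/well) were treated with compounds for 16 hr at 37 C in complete medium. Dead-cell protease release was read by bis-AAF-R110 fluorescence (Ex/Em 485/520). AC50 came from Hill fits, normalized to DMSO and 15 uM tetraoctylammonium bromide.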
# [5] = MultiTox-Fluor Cytotoxicity Assay - LYMP1-003 - Live Cells (AID 962)
# In short: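 LYMP1-003 human lymphoblastoid cells (2500/well) in complete medium were preincubated 5 hr at 37 C, then exposed to compounds for 16 hr at 37 C. Live-cell protease cleavage of GF-AFC read by fluorescence (Ex/Em 405/510); AC50 from Hill fits.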
# [6] = Cell Viability - LYMP1-003 - Assay at 40 hr (AID 964); note: nearly all actives have a fitted effect of over 60% in size
# In short: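 Human lymphoblastoid LYMP1-003 cells, 2500/well in complete medium, rested 5 hr at 37 C, then exposed to compounds for 40 hr at 37 C. Viability read as intracellular ATP by CellTiter-Glo luminescence; AC50 from Hill fits of concentration-response data.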
# [7] = Cell Viability - LYMP2-004 (AID 966); note: nearly all actives have a fitted effect of over 65% in size
# In short: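 Human lymphoblastoid cells (2500/well) in complete medium were treated with compounds for 24 hr at 37 C, then intracellular ATP was measured by CellTiter-Glo luminescence. AC50 values came from Hill-equation fits of concentration-response data.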
# [8] = Cell Viability - LYMP2-009 (AID 968); note: nearly all actives have a fitted effect of over 55% in size
# [9] = Cell Viability - LYMP2-011 (AID 969); note: nearly all actives have a fitted effect of over 60% in size
# In short: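 Human lymphoblastoid cells (2500/well) were plated in complete medium, preincubated 5 hr at 37 C, then exposed to compounds for 24 hr at 37 C. Intracellular ATP was read by CellTiter-Glo luminescence, and AC50 came from Hill-equation concentration-response fits.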
# [10] = Cell Viability - LYMP2-013 (AID 970); note: nearly all actives have a fitted effect of over 55% in size
# In short: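 Human lymphoblastoid cells, 2500/well, were preincubated 5 hr at 37 C, then treated with compounds for 24 hr at 37 C in complete medium. Intracellular ATP was read by CellTiter-Glo luminescence; AC50 from Hill-equation fits of concentration-response data.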
# [11] = Cell Viability - LYMP2-017 (AID 972); note: nearly all actives have a fitted effect of over 55% in size
# In short: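 Human lymphoblastoid cells (2500/well) were seeded in complete medium, held 5 hr at 37 C, then exposed to compounds for 24 hr at 37 C. Intracellular ATP was read by CellTiter-Glo luminescence after 30 min at room temperature, with AC50 values from Hill-equation fits.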
# [12] = Cell Viability - LYMP2-021 (AID 974);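 note: compound exposure lasts 24 hours at 37 °C; nearly all actives have a fitted effect of over 55% in size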
# In short: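 Human lymphoblastoid cells (2500/well) were preincubated 5 hr at 37 C, then exposed to compounds for 24 hr at 37 C in complete medium. Intracellular ATP was read by CellTiter-Glo luminescence; AC50 came from Hill-equation fits of concentration-response data.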
# [13] = Cell Viability - LYMP2-023 (AID 975); note: nearly all actives have a fitted effect of over 55% in size
# In short: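 Human lymphoblastoid cells (2500/well) were preincubated 5 hr at 37 C, then exposed to compounds for 24 hr at 37 C in complete medium. Cellular ATP was read by CellTiter-Glo luminescence, and AC50 came from Hill-equation fits.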
# [14] = Cell Viability - LYMP2-025 (AID 976)
# In short: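 Human lymphoblastoid LYMP2-025 cells (2500/well) were pre-incubated 5 hr at 37 C, then treated with compounds for 24 hr at 37 C in complete medium. Viability was read as intracellular ATP by CellTiter-Glo luminescence; AC50 from Hill fits.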
# [15] = Cell Viability - LYMP2-006 (AID 978); note: nearly all actives have a fitted effect of over 60% in size
# In short: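 Concentration-dependent loss of intracellular ATP in a human lymphoblastoid line after 24 hr treatment at 37 C was measured by CellTiter-Glo luminescence, with AC50 values obtained from standard Hill-equation modelling.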
# [16] = Cell Viability - LYMP2-010 (AID 981); note: nearly all actives have a fitted effect of over 55% in size
# In short: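 Human lymphoblastoid LYMP2-010 cells (2500/well) were preincubated 5 hr at 37 C, then exposed to compounds for 24 hr at 37 C in complete medium. Intracellular ATP was measured by CellTiter-Glo luminescence after 30 min at room temperature; AC50 from Hill-fitted concentration-response.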
# [17] = Cell Viability - LYMP2-014 (AID 983); note: nearly all actives have a fitted effect of over 50% in size
# In short: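 Human lymphoblastoid cells (2500/well) were pre-incubated 5 hr at 37 C, then exposed to compounds in complete medium for 24 hr at 37 C. Intracellular ATP was read by CellTiter-Glo luminescence after 30 min at room temperature; AC50 from Hill fits.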
# [18] = Cell Viability - LYMP2-026 (AID 989); note: nearly all actives have a fitted effect of over 50% in size
# In short: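 Human lymphoblastoid cells (2500/well) in complete medium were preincubated 5 hr at 37 C, then exposed to compounds for 24 hr at 37 C. Cellular ATP was read by CellTiter-Glo luminescence; AC50 from Hill-equation fits of concentration-response data.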
# [19] = Cell Viability - LYMP1-002 - Assay at 40 hr (AID 994); note: nearly all actives have a fitted effect of over 60% in size
# In short: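 Human lymphoblastoid cells, 2500/well in complete medium, were preincubated 5 hr at 37 C, then exposed to compounds for 40 hr at 37 C. Intracellular ATP was read by CellTiter-Glo luminescence after 30 min at room temperature; AC50 from Hill-equation fits.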
# [20] = qHTS assay for small molecule disruptors of the mitochondrial membrane potential - 5 hr assay (AID 651755; calls by dose curve; note: nearly all actives have a fitted effect of over 40% in size)
# In short: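 HepG2, 2,000 cells/well, overnight attach; cpd or DMSO 5 hr, 37C/5% CO2; Mito-MPS 30 min 37C; fluor 490/535 + 540/590 nm.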
# Potency is the fitted concentration of half-maximal effect.
SMILES,Potency [1],Potency [2],Potency [3],Potency [4],Potency [5],Potency [6],Potency [7],Potency [8],Potency [9],Potency [10],Potency [11],Potency [12],Potency [13],Potency [14],Potency [15],Potency [16],Potency [17],Potency [18],Potency [19],Potency [20]
O=[N+]([O-])c1cc([N+](=O)[O-])c2ccc(S(=O)(=O)O)cc2c1O,inactive,inactive,inactive,inactive,inactive,inactive,inactive,inactive,inactive,inactive,inactive,inactive,inactive,inactive,inactive,inactive,inactive,inactive,inactive,inactive
CCC(C)Nc1ccc(NC(C)CC)cc1 (configuration not stated),10 µM (active),15.8 µM (active),10 µM (active),12.6 µM (active),12.6 µM (active),10 µM (active),6.31 µM (active),3.98 µM (active),6.31 µM (active),6.31 µM (active),3.98 µM (active),3.98 µM (active),6.31 µM (active),7.94 µM (active),5.01 µM (active),3.16 µM (active),5.01 µM (active),7.94 µM (active),15.8 µM (active),59.6 µM (active)
CC(=O)Nc1ccc(C(=O)CCl)cc1,50.1 µM (active),25.1 µM (active),12.6 µM (active),25.1 µM (active),31.6 µM (active),39.8 µM (active),3.98 µM (active),6.31 µM (active),6.31 µM (active),6.31 µM (active),5.01 µM (active),5.01 µM (active),7.94 µM (active),10 µM (active),10 µM (active),3.98 µM (active),7.94 µM (active),7.94 µM (active),39.8 µM (active),inactive
C=CC(=O)OCCOCCOC(=O)C=C,–,–,15.8 µM (active),20 µM (active),31.6 µM (active),25.1 µM (active),10 µM (active),20 µM (active),20 µM (active),25.1 µM (active),20 µM (active),15.8 µM (active),25.1 µM (active),31.6 µM (active),25.1 µM (active),15.8 µM (active),20 µM (active),20 µM (active),25.1 µM (active),inactive
CNc1ccc(O)cc1,–,–,12.6 µM (active),12.6 µM (active),31.6 µM (active),25.1 µM (active),5.01 µM (active),6.31 µM (active),6.31 µM (active),6.31 µM (active),3.98 µM (active),3.98 µM (active),7.94 µM (active),10 µM (active),12.6 µM (active),3.16 µM (active),6.31 µM (active),7.94 µM (active),25.1 µM (active),–
ClC1=C(Cl)C(Cl)(Cl)C(Cl)=C1Cl,inactive,inactive,inactive,inactive,inactive,inactive,inactive,–,–,–,–,–,–,–,–,–,–,–,inactive,inactive
CCCCCCCC[N+](CCCCCCCC)(CCCCCCCC)CCCCCCCC,12.6 µM (active),6.31 µM (active),3.98 µM (active),10 µM (active),12.6 µM (active),3.16 µM (active),7.94 µM (active),3.98 µM (active),6.31 µM (active),7.94 µM (active),7.94 µM (active),7.94 µM (active),7.94 µM (active),12.6 µM (active),5.01 µM (active),3.16 µM (active),6.31 µM (active),7.94 µM (active),3.98 µM (active),2.66 µM (active)
Cc1cc(Nc2ccc(O)cc2)ccc1N,–,inactive,inactive,inactive,inactive,–,39.8 µM (active),50.1 µM (active),50.1 µM (active),50.1 µM (active),39.8 µM (active),50.1 µM (active),50.1 µM (active),50.1 µM (active),50.1 µM (active),31.6 µM (active),50.1 µM (active),50.1 µM (active),inactive,–
Cc1ccc(S(=O)(=O)Oc2ccc(N=Nc3ccc(-c4ccc(N=Nc5c(O)ccc6cc(S(=O)(=O)O)cc(S(=O)(=O)O)c56)c(C)c4)cc3C)cc2)cc1,25.1 µM (active),–,inactive,–,–,–,–,–,–,–,–,–,–,–,–,–,–,–,–,–
Cc1cc(O)c(C(C)(C)C)cc1Sc1cc(C(C)(C)C)c(O)cc1C,39.8 µM (active),50.1 µM (active),25.1 µM (active),31.6 µM (active),39.8 µM (active),39.8 µM (active),31.6 µM (active),50.1 µM (active),39.8 µM (active),31.6 µM (active),50.1 µM (active),31.6 µM (active),50.1 µM (active),39.8 µM (active),31.6 µM (active),31.6 µM (active),39.8 µM (active),25.1 µM (active),39.8 µM (active),16.8 µM (active)
O=Cc1ccc(Cl)c(Cl)c1,inactive,inactive,inactive,inactive,inactive,inactive,inactive,inactive,inactive,inactive,inactive,inactive,inactive,inactive,inactive,inactive,inactive,inactive,inactive,inactive
O=C1OC2(c3cc(Br)c(O)c(Br)c3Oc3c2cc(Br)c(O)c3Br)c2c(Cl)c(Cl)c(Cl)c(Cl)c21,–,inactive,inactive,–,inactive,inactive,–,–,inactive,–,inactive,inactive,inactive,–,inactive,inactive,inactive,inactive,inactive,–
O=C=Nc1ccc(Cc2ccc(N=C=O)cc2)cc1,inactive,inactive,inactive,inactive,inactive,inactive,inactive,inactive,inactive,inactive,inactive,inactive,inactive,inactive,inactive,inactive,inactive,inactive,inactive,inactive
Nc1ccc2cc3ccccc3cc2c1,inactive,inactive,–,inactive,inactive,inactive,inactive,inactive,inactive,inactive,inactive,inactive,inactive,inactive,inactive,inactive,inactive,inactive,inactive,3.76 µM (active)
c1cc(OCC2CO2)cc(OCC2CO2)c1 (configuration not stated),–,–,–,–,–,inactive,–,–,–,–,–,–,–,–,–,–,–,–,–,inactive
